Measured values from PubChem BioAssay (Tox21).
Several values for one entry are separate records, joined by “and”; a condition that tells them apart may be missing. Equal values may be shown once. Activity calls are given as the source filed them. A call without a number means that no potency is given here. Unless noted, calls follow the shape of the dose curve; as a rule, active = well fitted curve in the direction sought with a large enough effect in the repeat runs; inconclusive = weak or mixed curves; inactive = no such curve, though single readings can be large; an effect the other way counts as inactive or inconclusive.

Columns and labels:
[1] = qHTS assay for small molecules that induce genotoxicity in human embryonic kidney cells expressing luciferase-tagged ATAD5 (AID 651632); also: nearly all actives have a fitted effect of over 15% in size; also: potency is read from the fitted curve at half-maximal effect
Procedure, shortened: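 Test compounds were delivered by pin tool onto HEK293T reporter cells (2,000/well) expressing ATAD5 fused to luciferase. After 16 hr at 37C, 5% CO2, Amplite was added for 30 min at room temperature and luminescence was measured.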

[2] = qHTS assay for small molecule agonists of the p53 signaling pathway - cell viability (AID 651633; calls by dose curve; also: nearly all actives have a fitted effect of over 30% in size; also: potency is read from the fitted curve at half-maximal effect)
Procedure, shortened: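 p53RE-bla cells were treated with compound for 16 hours at 37 C. Cytotoxicity was then measured as CellTiter-Glo luminescence after 30 min at room temperature.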

[3] = qHTS assay to test for compound auto fluorescence at 590 nm (red) in HepG2 cells (AID 720674)
Procedure, shortened: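 HepG2 cells, 2,000 per well in MEM with 10% FBS, attached overnight at 37 C, then got 23 nL compound or DMSO. After 1 hr at 37 C, 5% CO2, red fluorescence was read at 540/590 nm against Rose Bengal sodium as reference.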

[4] = qHTS assay to test for compound auto fluorescence at 535 nm (green) in HepG2 cells (AID 720675); also: potency is read from the fitted curve at half-maximal effect
[5] = qHTS assay to test for compound auto fluorescence at 460 nm (blue) in HEK293 cells (AID 720678)
Procedure, shortened: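 HEK293 cells (2,000 per well, medium with 10% dialyzed FBS) attached for 4-5 hr at 37C, then received compound and stood overnight at 37C, 5% CO2. Blue fluorescence was read at Ex/Em 405/460 nm and expressed relative to triamterene.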

[6] = qHTS assay to test for compound auto fluorescence at 590 nm (red) in HEK293 cells (AID 720679)
Procedure, shortened: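 HEK293 cells (2,000/well, medium with 10% dialyzed FBS) attached for 4-5 hr at 37C, received 23 nL compound and were incubated overnight at 37C, 5% CO2. Red fluorescence was then read at 540/590nm Ex/Em, referenced to Rose Bengal sodium.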

[7] = qHTS assay to test for compound auto fluorescence at 535 nm (green) in HEK293 cells (AID 720680)
[8] = qHTS assay to test for compound auto fluorescence at 535 nm (green) in HEK293 cell free culture (AID 720682)
Procedure, shortened: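 Steps: dispense DMEM/10% FBS into empty wells; pin in compound or DMSO; measure fluorescence at 485/535 nm. Values are fluorescein equivalents.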

[9] = qHTS assay to test for compound auto fluorescence at 590 nm (red) in HEK293 cell free culture (AID 720683)
Procedure, shortened: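 Cell-free wells of DMEM with 10% FBS received compound, and intrinsic fluorescence was read at excitation/emission 540/590 nm. Values expressed as equivalence to Rose Bengal sodium.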

[10] = qHTS assay to test for compound auto fluorescence at 590 nm (red) in HepG2 cell free culture (AID 720684)
Procedure, shortened: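 Rose Bengal sodium served as the reference for red signal. Test compounds were dispensed into serum-containing MEM (10% FBS) without cells, and plates were read at 540/590 nm.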

[11] = qHTS assay to test for compound auto fluorescence at 460 nm (blue) in HepG2 cell free culture (AID 720685)
Procedure, shortened: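 Cell-free plates of MEM plus 10% FBS received 23 nL compound or DMSO vehicle; blue-channel (405/460 nm) intensity scored against triamterene as reference fluorophore.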

[12] = qHTS assay to test for compound auto fluorescence at 535 nm (green) in HepG2 cell free culture (AID 720686); also: potency is read from the fitted curve at half-maximal effect
[13] = qHTS assay to test for compound auto fluorescence at 460 nm (blue) in HepG2 cells (AID 720687)
Procedure, shortened: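 HepG2 cells in MEM with 10% FBS, attached overnight at 37 C, were exposed to compound or DMSO for 1 hr at 37 C, 5% CO2. Blue fluorescence was read at 405/460 nm, with triamterene as reference fluorophore.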

[14] = qHTS assay for small molecules that induce genotoxicity in human embryonic kidney cells expressing luciferase-tagged ATAD5 - cell viability (AID 651634; calls by dose curve; also: nearly all actives have a fitted effect of over 25% in size; also: potency is read from the fitted curve at half-maximal effect)
Procedure, shortened: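 Quantitative high-throughput format. HEK293T cells expressing ATAD5 fused to luciferase were plated at 2,000 cells/well and treated 15.5 hr with compound versus DMSO. Viability was determined by fluorescent live-cell protease substrate, 30 min at 37C.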

[15] = qHTS assay to test for compound auto fluorescence at 460 nm (blue) in HEK293 cell free culture (AID 720681)
Procedure, shortened: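 Compounds were added to cell-free DMEM with 10% FBS and fluorescence read directly. The blue channel used 405 nm excitation and 460 nm emission, with triamterene as the reference fluorophore.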

[16] = qHTS assay for small molecule disruptors of the mitochondrial membrane potential - cell viability (AID 720634; calls by dose curve; also: nearly all actives have a fitted effect of over 20% in size; also: potency is read from the fitted curve at half-maximal effect)
Procedure, shortened: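 Same-well counter-screen: following the MMP dye addition, CellTiter-Glo was added to 1 hr compound-treated HepG2 cells and luminescence read after 30 min at room temperature.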

[17] = qHTS assay for small molecule disruptors of the mitochondrial membrane potential (AID 720635); also: potency is read from the fitted curve at half-maximal effect
Procedure, shortened: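 HepG2 cells exposed to compound 1 hr at 37C, then Mito-MPS dye 30 min. Ratio read of aggregate (540/590 nm) versus monomer (490/535 nm) fluorescence.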

[18] = molecular target: Glucocorticoid receptor (Homo sapiens) (UniProt P04150); test: qHTS assay to identify small molecule agonists of the glucocorticoid receptor (GR) signaling pathway (AID 720691; active = well fitted activation curve with a large enough effect in the signal ratio in the repeat runs, not every such curve was filed as active; inconclusive = weak or mixed curves, or effect the other way; inactive = no such curve, though single readings can be large or run the other way; the % refers to the signal ratio; also: potency is read from the fitted curve at half-maximal effect); conditions: GR-bla HeLa, beta-lactamase reporter ratio, 18 h; activation: at 62.4 µM (top of the series)
Sequence of Glucocorticoid receptor (Homo sapiens) (P04150 whole entry, looked up): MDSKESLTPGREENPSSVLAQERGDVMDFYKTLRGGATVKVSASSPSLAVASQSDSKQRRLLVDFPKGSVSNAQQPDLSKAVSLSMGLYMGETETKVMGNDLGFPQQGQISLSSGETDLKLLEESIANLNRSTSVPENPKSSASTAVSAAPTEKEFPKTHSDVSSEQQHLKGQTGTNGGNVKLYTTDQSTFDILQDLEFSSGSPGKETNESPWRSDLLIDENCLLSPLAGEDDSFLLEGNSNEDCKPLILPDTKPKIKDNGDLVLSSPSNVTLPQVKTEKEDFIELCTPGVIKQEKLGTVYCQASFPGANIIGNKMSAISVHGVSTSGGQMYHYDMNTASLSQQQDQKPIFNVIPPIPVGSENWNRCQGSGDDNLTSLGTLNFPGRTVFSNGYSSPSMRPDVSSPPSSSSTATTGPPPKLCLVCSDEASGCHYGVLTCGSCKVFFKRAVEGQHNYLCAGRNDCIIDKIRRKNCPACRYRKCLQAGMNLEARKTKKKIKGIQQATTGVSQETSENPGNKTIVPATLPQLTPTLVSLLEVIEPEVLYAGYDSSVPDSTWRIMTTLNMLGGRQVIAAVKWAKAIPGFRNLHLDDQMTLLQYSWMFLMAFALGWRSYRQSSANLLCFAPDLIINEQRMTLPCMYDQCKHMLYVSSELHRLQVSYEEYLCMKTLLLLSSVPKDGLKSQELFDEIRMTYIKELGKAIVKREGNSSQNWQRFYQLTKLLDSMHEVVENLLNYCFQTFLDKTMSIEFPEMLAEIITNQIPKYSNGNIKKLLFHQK
Procedure, shortened: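 A HeLa cervical cancer line expressing GR and a glucocorticoid response element-driven beta-lactamase gene is treated with compounds for 18 h; LiveBLAzer B/G FRET substrate is then applied and fluorescence read.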
Tags tell the direction and shape of the fitted curve or compound fluorescence and quenching.

SMILES | Potency [1] | Potency [2] | outcome [3] | Potency [4] | Potency [5] | outcome [6] | outcome [7] | outcome [8] | outcome [9] | outcome [10] | Potency [11] | Potency [12] | Potency [13] | Potency [14] | Potency [15] | Potency [16] | Potency [17] | Potency [18]
CN(C[C@@H](CC[N+]12CCC(C3CCCCC3)(CC1)CC2)c1ccc(Cl)c(Cl)c1)C(=O)c1cc(C(F)(F)F)cc(C(F)(F)F)c1 | inactive | 27.3 µM (active) | inactive | inactive | inactive | inactive | inactive | inactive | inactive | inactive | inactive | inactive | inactive | – | – | – | – | –
CCCCCCCC/C=C\CCCCCCCC(=O)N(CCO)CCO | inactive | – | inactive | inactive | inactive | inactive | inactive | inactive | inactive | inactive | inactive | inactive | inactive | inactive | inactive | – | – | –
CC1=C(/C=C/C(C)=C/C=C/C(C)=C\C(=O)O)C(C)(C)CCC1 | inactive | – | inactive | inactive | inactive | inactive | inactive | – | inactive | inactive | inactive | inactive | inactive | – | inactive | inactive | 61.3 µM (active) | –
CN1CCN(CCCN2c3ccccc3Sc3ccc(Cl)cc32)CC1 | inactive | 29.8 µM (active) | inactive | inactive | inactive | inactive | inactive | – | inactive | inactive | inactive | inactive | inactive | – | inactive | – | – | –
CCOc1ccc([N+](=O)[O-])cc1 | inactive | 62 µM (active) | inactive | inactive | inactive | inactive | inactive | – | inactive | inactive | inactive | inactive | inactive | – | inactive | 55.3 µM (active) | – | –
CC(O)(c1ccc(Cl)cc1)c1ccc(Cl)cc1 | inactive | – | inactive | inactive | inactive | inactive | inactive | inactive | inactive | inactive | inactive | inactive | inactive | inactive | inactive | – | 27.3 µM (active) | inactive
N[C@H](CO)C(=O)O | inactive | inactive | inactive | inactive | inactive | inactive | inactive | inactive | inactive | inactive | inactive | inactive | inactive | – | inactive | inactive | – | inactive
COc1ccc2ccccc2c1 | – | – | inactive | inactive | inactive | inactive | inactive | inactive | inactive | inactive | inactive | inactive | inactive | – | inactive | – | – | –
CC(=O)[C@]1(O)Cc2c(O)c3c(c(O)c2[C@@H](O[C@H]2C[C@H](N)[C@H](O)[C@H](C)O2)C1)C(=O)c1ccccc1C3=O | 0.841 µM (active) | – | inactive | 12.6 µM (active) | inactive | inactive | – | – | inactive | inactive | inactive | 14.1 µM [fluorescent] (active) | inactive | – | inactive | inactive | 5.55 µM (active) | 23.9 µM [inconclusive] (active)
COc1cccc(-c2ccc(/C=C\CN3CCCCCC3)cc2Cl)c1 | inactive | – | inactive | inactive | inactive | inactive | inactive | inactive | inactive | inactive | inactive | inactive | inactive | inactive | inactive | – | – | –
CCN1\C(=C/C=C/C=C/c2sc3ccccc3[n+]2CC)Sc2ccccc21 | inactive | – | inactive | inactive | inactive | inactive | inactive | inactive | inactive | inactive | inactive | inactive | inactive | 23.7 µM (active) and 26.6 µM (active) | inactive | inactive | – | –
CN1CCN(CCCN2c3ccccc3Sc3ccc(C(F)(F)F)cc32)CC1 | inactive | 29.8 µM (active) | inactive | inactive | inactive | inactive | inactive | inactive | inactive | inactive | inactive | inactive | inactive | – | inactive | – | – | –
CN1CCN(c2ccccc2/C=C2\SCCN(c3ccc(Cl)c(Cl)c3)C2=O)CC1 | inactive | 61.1 µM (active) | inactive | inactive | inactive | inactive | inactive | inactive | inactive | inactive | inactive | inactive | inactive | inactive | inactive | – | – | –
CC(=O)N(C)C | – | – | inactive | inactive | inactive | inactive | inactive | inactive | inactive | inactive | inactive | inactive | inactive | – | inactive | – | – | –
CN[C@H]1CC[C@@H](c2ccc(Cl)c(Cl)c2)c2ccc(S(N)(=O)=O)cc21 | inactive | – | inactive | inactive | inactive | inactive | inactive | inactive | inactive | inactive | inactive | inactive | inactive | – | – | inactive | 8.63 µM (active) | –
